Data taken from PubChem BioAssay AID720514 (Broad Institute, 2013).
Screen size: about 2,100 compounds; about 300 (14%) were called active. Not shown: some 2% with an inconclusive outcome.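 Rule for the calls: active = every replicate test run called active, with the signal falling and half-maximal concentration within twice the top valid dose; inconclusive = the replicate test runs disagree in their calls; inactive = every test run inactive, including effects in the opposite direction.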 Not all results are given here. Entries with a potency or affinity are not part of this list.

Test: inhibitors of PGC1a acetylation in cells, dose response, cell-based, cherry-picked samples (AID 720514);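 note: actives lower the acetylation signal so they count as inhibitors of PGC1a acetylation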
Details: U2OS PGC1a acetylation, AlphaLISA, overnight; series mostly up to 19.5 µM

outcome, inactive:
O=C(NN1c2ccccc2CCc2ccccc21)c1ccccc1Br
CCOCCn1c(CN(Cc2ccccc2)Cc2ccccc2)nc2c1c(=O)n(C)c(=O)n2C
CC(=O)Nc1nonc1-c1nc2ccccc2n1Cc1ccccc1
O=C(COCc1cc(-c2ccc3c(c2)OCO3)on1)Nc1cccnc1
CCOC(=O)CNS(=O)(=O)c1cc(-c2nnc(Nc3ccc4c(c3)OCO4)c3ccccc23)ccc1C
O=C(COc1ccc([N+](=O)[O-])cc1)Nc1ccc(C(=O)NCc2cccnc2)cc1
CCOC(=O)C(NC(=O)c1ccccc1OCC)(Nc1ncccn1)C(F)(F)F (stereo unspecified)
Cc1c(C(=O)OCC(=O)c2c(N)n(CC(C)C)c(=O)n(C)c2=O)oc2ccccc12
COc1ccc(C2N(S(=O)(=O)c3ccccc3)CCN2S(=O)(=O)c2ccc(C)cc2)cc1 (stereo unspecified)
Cc1ccc(S(=O)(=O)N2CCN(S(=O)(=O)c3ccc(C)cc3)C2c2ccccc2)cc1
O=C(NCc1cccs1)c1ccc(Cl)c(S(=O)(=O)N2CCCC2)c1
COc1ccc(C(CNC(=O)c2cccc(N(C)C)c2)N2CCCC2)cc1 (stereo unspecified)
C[C@@H]1CN([C@H](C)CO)C(=O)c2c(c3ccccc3n2C)-c2ccccc2CO[C@@H]1CN(C)C(=O)[C@H](C)c1ccccc1
COc1cc(CNC(=O)c2cc(-c3cc(C)cc(F)c3)n[nH]2)cc(OC)c1
Cc1ccc(NC(=O)c2c(C(F)(F)F)nn(C)c2SCc2ccc(Cl)cc2)cc1C
CC(=O)Nc1cc(C(=O)OCc2cccc([N+](=O)[O-])c2)ccc1C
O=C(Nc1c(F)cccc1F)c1ccc(-n2cncn2)nc1
Cc1ccc(C(=O)c2c[nH]c(C(=O)NCc3cccnc3)c2)cc1
CC(C)(C)c1ccc(C(=O)Nc2ccc(C(=O)NCc3cccnc3)cc2)cc1
CCO[C@H]1OC(C(=O)N2CCCCCCC2)=C[C@@H](C2CCCCC2)[C@@H]1CCCO
Cc1cc(=O)oc2cc(OCC(=O)OCC(=O)Nc3ccccc3F)ccc12
C[C@@H]1CN([C@H](C)CO)C(=O)c2c(c3ccccc3n2C)-c2ccccc2CO[C@@H]1CN(C)C(=O)c1ccccc1
C[C@@H]1CN([C@@H](C)CO)C(=O)c2c(c3ccccc3n2C)-c2ccccc2CO[C@@H]1CN(C)C(=O)c1ccccc1
CC(C)c1ccc(NC(=O)c2ccc3c(c2)CCN3S(C)(=O)=O)cc1
COc1ccc(-c2cnc3c(c2)C(=O)N([C@H](C)CO)C[C@@H](C)[C@H](CN(C)C(=O)C2CCC2)O3)cc1
COc1ccc(C#Cc2cnc3c(c2)C(=O)N([C@H](C)CO)C[C@H](C)[C@H](CN(C)S(=O)(=O)c2cccc(F)c2)O3)cc1OC
COc1ccc(C#Cc2cnc3c(c2)C(=O)N([C@H](C)CO)C[C@H](C)[C@H](CN(C)S(=O)(=O)c2cccs2)O3)cc1OC
COc1ccc(NC(=O)N(C)C[C@H]2OCc3ccccc3-c3c(n(C)c4ccccc34)C(=O)N([C@@H](C)CO)C[C@H]2C)c(OC)c1
O=C(Nc1ccc(-c2noc(-c3cccs3)n2)cc1)c1cccnc1
CCOC(=S)SCC(=O)Nc1nc(C)c(C)s1
CC(=O)n1cc([C@@H]2C=C(C(=O)Nc3ccccc3)O[C@H](OCc3ccc(CO)cc3)C2)c2ccccc21
Cc1cc(C(=O)NNS(=O)(=O)c2ccccc2C(F)(F)F)nn1C(C)(C)C
C[C@@H]1CN([C@@H](C)CO)C(=O)c2c(c3ccccc3n2C)-c2ccccc2CO[C@@H]1CN(C)C(=O)Nc1ccccc1C(F)(F)F
COc1cccc(S(=O)(=O)N(C)C[C@@H]2Oc3cc(C4=CCCC4)ccc3S(=O)(=O)N([C@H](C)CO)C[C@@H]2C)c1
O=C(NC(Nc1cc(C(F)(F)F)ccc1Cl)C(=O)c1ccccc1)c1ccccc1 (stereo unspecified)
CCN(CC)CCNC(=O)c1ccc2c(c1NCCO)C(=O)c1ccccc1C2=O
CCCCn1c(CN(Cc2ccccc2)Cc2ccccc2)nc2c1c(=O)n(C)c(=O)n2C
CN1Cc2c(N3CCOCC3)nc3sc(C(=O)c4ccc(Br)cc4)c(N)c3c2CC1(C)C
O=C(c1ccccc1)C(O)(Cc1ccccc1)c1ccccc1 (stereo unspecified)
CC1CCN(S(=O)(=O)c2ccc(NC(=O)c3ccccc3F)cc2)CC1
COc1ccc(S(=O)(=O)N2CCOCC2)cc1NC(=O)CCNC(=O)c1ccc([N+](=O)[O-])cc1
CCOC(=O)C1=CC[C@@H](c2ccc(OC)cc2)N(S(=O)(=O)c2ccc(C)cc2)[C@H]1CC
CN(C(=O)C1CC1)C1CCS(=O)(=O)C1 (stereo unspecified)
CCOc1ccccc1NC(=O)CSc1cn[nH]n1
O=S1(=O)CCOC[C@H](CC2CCCCC2)N1Cc1ccc(F)cc1
COc1ccc([C@H]2/C=C\CN(S(=O)(=O)/C=C/c3ccccc3)[C@@H](C)C(=O)N2Cc2ccc(F)cc2)cc1
Cc1ccc(CN(CC(O)COc2cccc3[nH]cc(C)c23)C(C)(C)C)cc1 (stereo unspecified)
C#CCN1[C@H](/C=C/C2CC2)[C@H](Cc2ccccc2)OC(=O)[C@@H]1[C@@H]1N[C@@H](C(=O)OC)C(C)(C)S1
COc1ccc(S(=O)(=O)N2CCOCC2)cc1NC(=O)CCNC(=O)c1ccc(Cl)cc1
CCCN(CCC)CCNC(=O)c1cc2c(=O)n(CC)c3ccccc3c2s1
C[C@@H]1CN([C@@H](C)CO)C(=O)c2cc(C#CC3CCCC3)cnc2O[C@H]1CN(C)C(=O)Nc1ccccc1
C[C@H](CO)N1C[C@H](C)[C@H](CN(C)Cc2ccc(C(=O)O)cc2)Oc2ncc(-c3ccccc3)cc2C1=O
COc1ccc(S(=O)(=O)N(C)C[C@H]2Oc3cc(C4=CCCC4)ccc3S(=O)(=O)N([C@H](C)CO)C[C@@H]2C)cc1
CC(C)C#Cc1cnc2c(c1)C(=O)N([C@@H](C)CO)C[C@@H](C)[C@@H](CN(C)C(=O)c1ccccn1)O2
Cc1ccccc1-c1ccc2c(c1)O[C@H](CN(C)Cc1ccncc1)[C@@H](C)CN([C@@H](C)CO)S2(=O)=O
C[C@H]1CN([C@@H](C)CO)C(=O)c2cc(/C=C/c3ccccc3)cnc2O[C@H]1CN(C)C(=O)CN(C)C
